Bioassay records: PubChem, National Center for Advancing Translational Sciences (NCATS)
Only some compounds are listed: those with a hit (about 19% of all), similar ones and a draw of the others.
HT1080 IDH1KD tx = qHTS for induction of synthetic lethality in tumor cells producing 2HG: qHTS for the HT-1080-IDH1KD cell line; Potency, µM (doses to about 46.1 µM), inactives show top-dose activity, negative = toxicity, usual class: cytotoxic; 360,000 compounds, 2% hits; HT-1080 IDH1 knockdown viability, ATP luminescence, 48 h;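 also: potency is read from the fitted curve at half-maximal effect; 0% = DMSO wells and -100% = cell-free medium wells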
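Cytotoxicity counter-line: IDH1KD HT-1080, 48 h, CellTiter-Glo. Curves classed by r2, magnitude and activity.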
IL1B secr inh = qHTS for Inhibitors of Inflammasome Signaling: IL-1-beta AlphaLISA Primary Screen; THP-1 LPS/ATP IL-1B secretion, AlphaLISA, 16 h; stronger effect = lower value; activity change, % at 57.5 µM; AID 743279, 2014; 360,000 compounds, 4.7% hits; in the data active = activity change below about -50%; inconclusive = mostly about -30% to -49%
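THP-1 cells pretreated 1 hr with compounds (up to 57.5 uM final), then stimulated with LPS (250 ng/mL final) plus ATP (1.25 mM final); secreted IL-1B measured by AlphaLISA after 16 hr, decreased signal indicating inhibition.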
HT1080-NT tox = qHTS for induction of synthetic lethality in tumor cells producing 2HG: qHTS for the HT-1080-NT fibrosarcoma cell line | AID 686970, 2013 | HT-1080-NT fibrosarcoma viability, CellTiter-Glo ATP luminescence, 48 h | 360,000 compounds, 1.6% hits | Potency, µM (highest dose often 46.1 µM), for inactives: at the top dose activity, negative = less viability, most hits filed as cytotoxic;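 also: NT is the 2HG producing partner of a matched IDH1 knockdown line; potency is read from the fitted curve at half-maximal effect; 0% = DMSO-treated cells and -100% = media-only wells without cells; nearly all actives have a fitted effect of over 55% in size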
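Viability of the 2HG-overproducing fibrosarcoma line after 48 hours of compound exposure at 37 degrees C was determined by luminescence with CellTiter-Glo, and concentration-effect curves were then fitted and categorized.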
TDP1 cell noCPT = qHTS for Inhibitors of human tyrosyl-DNA phosphodiesterase 1 (TDP1): qHTS in cells in absence of CPT. 420,000 compounds, 15% hits. Potency, µM (highest dose often 46.2 µM), for inactives: top-dose activity change, negative = growth inhibition, hits mostly inhibitors. AID 686978, 2013. DT40 Tdp1-/- hTDP1 cells, no CPT, ATP luminescence, 48 h; also: potency is read from the fitted curve at half-maximal effect; nearly all actives have a fitted effect of over 55% in size
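Stably hTDP1-transfected Tdp1-null chicken DT40 cells were treated with library compounds minus camptothecin and grown for at least 48 hr at 37 °C, after which cellular ATP was quantified by luminescence.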
TDP1 cell CPT = qHTS for Inhibitors of human tyrosyl-DNA phosphodiesterase 1 (TDP1): qHTS in cells in presence of CPT; chicken DT40 Tdp1-/-;hTDP1 cells + 20 nM CPT, ATP luminescence, 48 h; Potency, µM (doses to about 46.2 µM), without a hit: at the highest dose activity change, negative = growth inhibition, most hits filed as inhibitors; 420,000 compounds, 12% hits; also: potency is read from the fitted curve at half-maximal effect; nearly all actives have a fitted effect of over 55% in size
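Cell growth measured by CellTiter-Glo luminescence after a minimum 48 h, 37 C compound exposure with 20 nM CPT in Tdp1-knockout DT40 cells stably expressing hTDP1, seeded 400/well; qHTS titration format.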
* = called active by the depositor; u = inconclusive; x = not tested or not shown; [ ] = dose if it differs, or a comment. Unless noted, calls follow the shape of the dose curve; as a rule, active = well fitted curve in the direction sought with a large enough effect; inconclusive = small, poorly fitted or top-dose-only effect, or another doubt; inactive = no such curve, though single readings can be large; an effect the other way counts as inactive or inconclusive. Unless noted, % is scaled to controls: 0 for no effect and ±100 for the full control effect.

SMILES	HT1080 IDH1KD tx	IL1B secr inh	HT1080-NT tox	TDP1 cell noCPT	TDP1 cell CPT
COc1ccccc1NC(=O)c1ccccc1N(Cc1ccccc1)S(C)(=O)=O	7%	-2	5%	u	u
N=C1C(c2ccccc2)=C(O)CN1CCCO	-1%	7	2%	23%	u
Cc1nc(OCc2c(C)noc2C)c2ccccc2n1	-1%	20	4%	-3%	1%
CCOC(=O)c1ccc(-n2c(CN3CCOCC3)nc3ccc([N+](=O)[O-])cc3c2=O)cc1	15%	45	11%	-4%	-10%
CCc1cccc(CC)c1NC(=O)CN1CCN(S(=O)(=O)c2ccccc2)CC1	-1%	-3	1%	-16%	-14%
Cc1ccc(S(=O)(=O)N2[C@H](CC(=O)c3ccccc3)OC[C@@H]2C)cc1	2%	28	2%	u	u
CCOc1ccc(CNC(=O)Cn2c(=O)c3cccn3c3cccnc32)cc1	x	x	x	-26%	-12%
O=C1c2ccc3c4c(ccc(c24)C(=O)N1c1cccc(O)c1)CC3	14%	-3	3%	u	-8%
COc1ccc(Br)cc1CNC(=O)CCc1cn(Cc2ccc(C)cc2)c2ccccc12	x	x	x	23µM*	u
COc1cccc(C2C(C(N)=O)=C(C)Nc3ncnn32)c1 (centres undefined)	x	x	x	3%	4%
CCCOC(=O)c1cccc(NC(=O)COc2ccc([N+](=O)[O-])cc2)c1	u	-8	-11%	23µM*	18µM*
COc1ccc(Nc2nnc(-c3ccc(C)c(S(=O)(=O)NCCO)c3)c3ccccc23)cc1C(N)=O	x	x	x	-4%	5%
COc1cc(OC)cc(C(=O)N[C@H](C(=O)Nc2nnc(C3CC3)s2)C(C)C)c1	0%	-1	2%	4%	-10%
CCOc1ccccc1C(=O)N[C@H](C(=O)OCc1cc([N+](=O)[O-])cc2c1OCOC2)C(C)C	u	-21	-2%	16µM*	u
Cc1ccc(C)c(S(=O)(=O)N2CCN(c3nc(-c4cccnc4)nc4ccccc34)CC2)c1	-7%	0	-20%	6.5µM*	8.2µM*
Brc1ccc(-c2nc(N/N=C/c3cccnc3)c3ccccc3n2)cc1	u	23	u	13µM*	12µM*
Cn1c(CN2CCN(CCO)CC2)c(C#N)c2ccccc21	-6%	38	1%	-14%	1%
CCc1ccc2nc(NC(=O)c3cc(C)on3)sc2c1	6.5µM*	1	9.2µM*	8.2µM*	9.2µM*
COc1ccc(NC(=O)c2c(C)oc3ccc(O)c(CN4CCCCCC4)c23)cc1	x	x	x	23µM*	21µM*
Cc1nc(-c2cccc(NC(=O)c3ccc(-n4nccc4C)cc3)c2)cs1	-14%	-84*	-9%	21µM*	u
O=C1CC(c2cccs2)c2cc3c(cc2N1)OCCO3 (centres undefined)	-9%	7	-40%	21µM*	u
Cn1c(-c2ccc(F)cc2)cnc1NCc1ccc(F)cc1F	0%	9	-1%	u	-4%
CCOc1cc(/C=C/C(=O)c2ccc3c(c2)OCCO3)ccc1OCC(=O)N(C)C	18µM*	-104*	u	23µM*	-95%
O=C(Nc1ccccc1)c1sccc1Oc1ccc([N+](=O)[O-])cc1F	-26%	-11	-15%	21µM*	21µM*
COc1ccc(N2CC(C(=O)N/N=C/c3ccc(C)cc3)CC2=O)cc1 (centres undefined)	2.3µM*	57	3.3µM*	1.6µM*	1.3µM*
SMILES	HT1080 IDH1KD tx	IL1B secr inh	HT1080-NT tox	TDP1 cell noCPT	TDP1 cell CPT
O=S(=O)(c1ccc2[nH]ccc2c1)N1CCCCCC1	0%	-13	-4%	-23%	-15%
O=C(CSc1cn(CC(=O)N2CCCCC2)c2ccccc12)NCC1CCCO1 (centres undefined)	-5%	-21	-9%	-13%	-5%
CCCOc1ccc(-c2nc(N3CCN(C)CC3)c3ccccc3n2)cc1	u	-20	u	u	23µM*
CCCCCNC(=O)c1ccc2c(=O)n(CCc3ccccc3)c(=O)[nH]c2c1	x	x	x	-14%	-12%
C=CCC[C@@H](Cc1ccc(F)cc1)C(=O)OC[C@@H](NC(=O)[C@@H](CC=C)CC(=O)N[C@@H](CO)Cc1ccccc1)C(C)(C)C	u	u	u	u	23µM*
Cc1ccc(C)c(NC(=O)C2CCCN(S(=O)(=O)c3cccc4nsnc34)C2)c1 (centres undefined)	x	x	x	26µM*	-31%
C=CCNC(=O)COc1cc(C)ccc1C	-3%	-4	1%	u	-22%
Cc1nc(NC(=O)COC(=O)C2CC3CCCC(C2)C3=O)c(Cl)cc1Cl (centres undefined)	21%	4	-1%	1%	-20%
COc1ccc(-c2cc(-c3nnc(COC(=O)c4ccncc4)o3)c3ccccc3n2)cc1OC	7%	u	5%	9.2µM*	-28%
O=C(NN=Cc1cccc([N+](=O)[O-])c1)c1cccc2ccccc12	11%	2	5%	u	u
CCOc1cccc(CNc2ccc(O)cc2)c1OCc1ccc(Cl)cc1	-2%	-3	-16%	u	15µM*
Cc1ccc(OCC(=O)Nc2ccc3nc(SCC(=O)N4CCCC4)sc3c2)cc1	x	x	x	21µM*	u
O=C1CC(c2cccc(Cl)c2)Cc2nc(N3CCOCC3)ncc21 (centres undefined)	0%	13	-2%	21µM*	u
O=C(Nc1cccc(O)c1)c1ccc([N+](=O)[O-])cc1Cl	8%	15	2%	u	15µM*
C/C(CCc1ccccc1)=N\NC(=O)C(=O)Nc1cccc(Cl)c1	0%	-13	1%	u	u
Cc1cc(C)c2[nH]c(=O)c(CN(CC3CCCO3)C(=O)C3CCCO3)cc2c1 (centres undefined)	10%	-4	12%	-7%	-14%
CCn1cc(CNCc2ccc(OCC(O)CN(C)Cc3ccccc3)cc2)cn1 (centres undefined)	u	0	-20%	u	u
Cc1occc1C(=O)N(C)Cc1nc(-c2ccccc2)no1	9%	-11	20%	u	u
